Measurements taken from the supplement of paper PMC8975748.
Where a name gives a salt, the structure may show the parent alone.

system: Saccharomyces cerevisiae BY4741 SeMeCo community; assay: z-score of subpopulation abundance vs DMSO median, subpopulation auxotrophic for M; higher = larger share of this subpopulation than in DMSO controls; details: 10 µM; 24 h; SM minimal medium; subpopulation (auxotrophy): M
Protocol: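 Fluorescent four-plasmid SeMeCo (self-establishing metabolically cooperating S. cerevisiae BY4741 community; plasmids pH-mRuby2, pL-mWasabi, pU-eCFP, pM-TagRFP657) was grown 24 h in minimal SM medium with each Selleck FDA-approved drug at 10 µM in 384-well plates. Cells were fixed and imaged by high-content confocal microscopy. For each auxotrophic subpopulation (and the prototroph), a z-score gives the deviation from the DMSO vehicle-control population median.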

Structure (SMILES) | z-score of subpopulation abundance
C[C@H]1c2cccc(O)c2C(O)=C2C(=O)[C@]3(O)C(O)=C(C(N)=O)C(=O)[C@@H](N(C)C)[C@@H]3[C@@H](O)[C@@H]21 [Doxycycline monohydrate] | -0.88
CCCCCCCCOc1ccccc1C(=O)Nc1ccc(C(=O)OCC[N+](C)(CC)CC)cc1 [Otilonium Bromide] | -2.04
Oc1cccc(O)c1 [Resorcinol] | -0.66
COc1cccc2c1C(=O)c1c(O)c3c(c(O)c1C2=O)C[C@@](O)(C(=O)CO)C[C@@H]3O[C@H]1C[C@H](N)[C@H](O[C@@H]2CCCCO2)[C@H](C)O1 [Pirarubicin] | -12
CO/N=C(\C(=O)N[C@@H]1C(=O)N2C(C(=O)O)=CCS[C@H]12)c1csc(N)n1 [Ceftizoxime] | 0.26
Clc1ccc(C(Cn2ccnc2)OCc2csc3c(Cl)cccc23)c(Cl)c1 (stereo not given) [Sertaconazole nitrate] | -9.36
CC1=C(C(=O)O)N2C(=O)[C@@H](NC(=O)[C@H](N)C3=CCC=CC3)[C@H]2SC1 [Cefradine] | -0.36
COc1ccc(CCN(C)CCCC(C#N)(c2ccc(OC)c(OC)c2)C(C)C)cc1OC (stereo not given) [Verapamil HCl] | 1.34
C[C@H]1[C@H](NC(=O)/C(=N\OC(C)(C)C(=O)O)c2csc(N)n2)C(=O)N1S(=O)(=O)O [Aztreonam] | 0.26
CCC[C@@H]1C[C@@H](C(=O)N[C@@H]([C@H]2O[C@H](SC)[C@H](O)[C@@H](O)[C@H]2O)[C@H](C)Cl)N(C)C1 [Clindamycin HCl] | 0.72
COc1cccc2c1C(=O)c1c(O)c3c(c(O)c1C2=O)C[C@@](O)(C(C)=O)C[C@@H]3O[C@H]1C[C@H](N)[C@H](O)[C@H](C)O1 [Daunorubicin HCl] | -4.78
CSc1nc2cc(Cl)c(Oc3cccc(Cl)c3Cl)cc2[nH]1 [Triclabendazole] | -9.19
CO/N=C(\C(=O)N[C@@H]1C(=O)N2C(C(=O)OCOC(=O)C(C)(C)C)=C(/C=C\c3scnc3C)CS[C@H]12)c1csc(N)n1 [Cefditoren Pivoxil] | 0.2
Cc1[nH]cnc1CN1CCc2c(c3ccccc3n2C)C1=O [Alosetron Hydrochloride] | 0.38
CCCNCC(O)COc1ccccc1C(=O)CCc1ccccc1 (stereo not given) [Propafenone HCl] | -0.38
CN1CCC(=C2c3ccccc3CCc3sccc32)CC1 [Pizotifen Malate] | 0.26
CCOc1cc(N)c(Cl)cc1C(=O)NCC1CN(Cc2ccc(F)cc2)CCO1 (stereo not given) [Mosapride Citrate] | 0.17
O=C(O)Cc1ccccc1Nc1c(Cl)cccc1Cl [Diclofenac Diethylamine] | -0.07
N#CC(c1ccc(Cl)cc1)c1c(Cl)cc(-n2ncc(=O)[nH]c2=O)cc1Cl (stereo not given) [Diclazuril] | 0.92
C[C@H]1c2cccc(O)c2C(O)=C2C(=O)[C@]3(O)C(O)=C(C(N)=O)C(=O)[C@@H](N(C)C)[C@@H]3[C@@H](O)[C@@H]21 [Doxycycline] | 0.04

Structure (SMILES) | z-score of subpopulation abundance
O=C1C(CC[S+]([O-])c2ccccc2)C(=O)N(c2ccccc2)N1c1ccccc1 (racemic) [(+/-)-Sulfinpyrazone] | -0.48
C=C[C@]1(C)C[C@@H](OC(=O)CS[C@@H]2C[C@H]3CC[C@@H](C2)N3C)[C@]2(C)[C@H](C)CC[C@]3(CCC(=O)[C@H]32)[C@@H](C)[C@@H]1O [Retapamulin] | -0.9
Nc1nnc(-c2cccc(Cl)c2Cl)c(N)n1 [Lamotrigine] | 0.91
COc1ccc(CC2c3cc(OC)c(OC)cc3CC[N+]2(C)CCC(=O)OCCCCCOC(=O)CC[N+]2(C)CCc3cc(OC)c(OC)cc3C2Cc2ccc(OC)c(OC)c2)cc1OC (stereo not given) [Atracurium Besylate] | -0.87
CCCCC(F)(F)[C@@]1(O)CC[C@H]2[C@@H](CC(=O)[C@@H]2CCCCCCC(=O)O)O1 [Lubiprostone] | -0.11
CO[C@H]1O[C@@H]2O[C@@]3(C)CC[C@H]4[C@H](C)CC[C@@H]([C@H]1C)[C@@]24OO3 [Artemether] | -4.52
C[C@@H]1[C@H](O)[C@@H](C)/C=C/C=C/C=C/C=C/C=C/C=C/C=C/[C@H](O[C@@H]2O[C@H](C)[C@@H](O)[C@H](N)[C@@H]2O)C[C@@H]2O[C@](O)(C[C@@H](O)C[C@@H](O)[C@H](O)CC[C@@H](O)C[C@@H](O)CC(=O)O[C@H]1C)C[C@H](O)[C@H]2C(=O)O [Amphotericin B] | -8.72
C[n+]1ccccc1C=NO [Pralidoxime Iodide] | 0.07
CCn1cc(C(=O)O)c(=O)c2ccc(C)nc21 [Nalidixic acid] | -1.04
NC(=O)N1c2ccccc2CC(=O)c2ccccc21 [Oxcarbazepine] | -0.31
O=C1CCc2cc(OCCCCc3nnnn3C3CCCCC3)ccc2N1 [Cilostazol] | -0.68
Oc1c(Br)cc(Br)c2cccnc12 [Broxyquinoline] | 3.22
O=C(c1ccccc1)c1ccc2n1CCC2C(=O)O (stereo not given) [Ketorolac tromethamine salt] | 0.27
CC[C@H](C)C(=O)O[C@H]1C[C@H](O)C=C2C=C[C@H](C)[C@H](CC[C@@H](O)C[C@@H](O)CC(=O)O)[C@H]21 [Pravastatin sodium] | 0.01
NC(=N\CCCCCC/N=C(N)/N=C(\N)Nc1ccc(Cl)cc1)/N=C(\N)Nc1ccc(Cl)cc1 [Chlorhexidine diacetate] | -2.47
OC(CCCN1CCCCC1)(c1ccccc1)c1ccccc1 [Diphenidol HCl] | 0.98
Nc1ccc(S(=O)(=O)c2ccc(N)cc2)cc1 [Dapson] | 0.68
C#C[C@]1(O)CC[C@H]2[C@@H]3CCC4=CCCC[C@@H]4[C@H]3C(=C)C[C@@]21CC [Desogestrel] | -0.11
Cn1c([N+](=O)[O-])cnc1COC(N)=O [Ronidazole] | -0.37
Cc1ccc(S(=O)(=O)NC(=O)NN2CC3CCCC3C2)cc1 (stereo not given) [Gliclazide] | 0.04
